Measured values: PubChem BioAssay

Biological target: Pro-neuregulin-1, membrane-bound isoform (Homo sapiens) (UniProt Q02297)
Assay: small molecules binding neuregulin-1 protein – biochemical, small-molecule microarray, fluorescence 635/667, psychiatric disease protein project, primary screen (AID 1075);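 further: score combines 667 nm spot fluorescence with signal to noise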
Settings: NRG1 binding, 635 nm fluorescence, higher = more signal

Sequence of Pro-neuregulin-1, membrane-bound isoform (Homo sapiens) (Q02297 whole entry, looked up, canonical isoform): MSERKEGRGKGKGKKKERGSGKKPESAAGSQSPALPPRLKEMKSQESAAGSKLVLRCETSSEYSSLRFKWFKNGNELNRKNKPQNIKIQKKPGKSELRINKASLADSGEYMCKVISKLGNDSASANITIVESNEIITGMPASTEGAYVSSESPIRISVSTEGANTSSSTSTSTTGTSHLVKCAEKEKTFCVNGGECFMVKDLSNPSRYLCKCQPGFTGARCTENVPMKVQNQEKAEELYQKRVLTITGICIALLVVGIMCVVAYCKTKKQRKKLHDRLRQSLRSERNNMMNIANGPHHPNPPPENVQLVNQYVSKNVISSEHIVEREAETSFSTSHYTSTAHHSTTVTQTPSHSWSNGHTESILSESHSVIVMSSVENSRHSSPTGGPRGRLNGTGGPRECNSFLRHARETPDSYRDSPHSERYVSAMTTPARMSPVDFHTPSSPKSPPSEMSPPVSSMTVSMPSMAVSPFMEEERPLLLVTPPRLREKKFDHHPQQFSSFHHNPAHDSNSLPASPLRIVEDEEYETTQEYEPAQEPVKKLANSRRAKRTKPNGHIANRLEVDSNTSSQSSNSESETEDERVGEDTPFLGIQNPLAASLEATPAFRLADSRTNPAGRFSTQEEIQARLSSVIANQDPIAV

SMILES | composite z-score
CC(C)=NO[C@H](C)c1cn([C@H](CO)Cc2ccccc2)nn1 | 0.274
CCOC(=O)[C@H](CC(C)C)NC(=O)CCC1CC(OC(=O)NCc2cccc3ccccc23)CC2(CCCC(COC(=O)NCCOc3ccccc3)O2)O1 (stereo partly specified) | 0.647
O=C1C[C@@H](O)[C@@H](O)[C@@H]2[C@@H]3C(=O)N(C[C@@H]4CCCO4)C(=O)[C@@H]3CC[C@@H]12 | 0.123
CCOC(=O)[C@H](CC(C)C)NC(=O)CCC1CC(OC(=O)NCc2cccc3ccccc23)CC2(CCCC(COC(=O)NCCc3ccc(Cl)cc3)O2)O1 (stereo partly specified) | 0.533
CO[C@H]1COC(=O)CC=C[C@@H](C)[C@H](NS(=O)(=O)c2ccc(C)cc2)COC(=O)CCC[C@@H]1C | -0.25
CO[C@H]1COC(=O)[C@H](C)NC(=O)CC=C[C@@H](C)[C@H](OC)COC(=O)[C@@H](OCc2ccccc2)C=C[C@@H]1C | -0.954
CCCNC(=O)OC[C@H]1O[C@H](CCON=C(C)CCN2CCCc3nc(C)c(C)cc32)C=C[C@@H]1Oc1ccc(OC)cc1 | 0.639
C#CCCCON=C1C[C@@H](O)[C@@H](O)[C@@H]2[C@@H]3C(=O)N(CC)C(=O)[C@@H]3CC[C@@H]12 | 0.614
COC(=O)[C@H](C)NC(=O)CCC1CC(OC(=O)NCc2ccc3c(c2)OCO3)CC2(CCCC(COC(=O)NCC3CCCCC3)O2)O1 (stereo partly specified) | 0.586
CO[C@H]1COC(=O)CC=C[C@@H](C)[C@H](OC)COC(=O)[C@@H]2CCCN2C(=O)CC=C[C@@H]1C | -0.591
CON=C[C@@H](NS(=O)(=O)c1ccc(C)cc1)[C@H](C)C=CCC(=O)OC | -0.23
